# Only some compounds are listed: those with a hit (about 12% of all), similar ones and a draw of the others.
# INS promoter inh: TRM-6 insulin promoter activity inhibition. actives 0.9% (n = 130,000). inhibition, % at 2 µM. TRM-6 cells (human fetal islet line), insulin promoter-eGFP reporter, imaging; reporter expression induced with tamoxifen;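 active = inhibition above the mean plus 3 SD, with well images judged a real hit on visual review, cut at about 60% in these data, passing the limit was not always enough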
# Ins promoter up: MIN6 insulin promoter up-regulation; z-score at 5 µM; actives 0.3% (n = 190,000); MIN6 insulin promoter-GFP reporter, high-content imaging; hits give high values;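 active = z-score above 3 at 5 µM with at least 500 cells counted in the well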
# Cl transport mod: modulators of human KCC2 chloride dependent transport. Q9H2X9. KCC2 cells, thallium flux FluoZin-2 fluorescence. B-score of Tl+ flux slope (higher = more flux/activation; lower = inhibition) at 10 µM. actives 2.2% (n = 190,000). AID 1456;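 active = thallium flux slope and its plate-corrected score both differing from the plate sample mean at a set confidence after two filtering rounds, in either direction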;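 also: slope of fluorescence scaled to starting intensity during 10 to 20 s after thallium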
# Target sequence (Q9H2X9 whole entry, looked up): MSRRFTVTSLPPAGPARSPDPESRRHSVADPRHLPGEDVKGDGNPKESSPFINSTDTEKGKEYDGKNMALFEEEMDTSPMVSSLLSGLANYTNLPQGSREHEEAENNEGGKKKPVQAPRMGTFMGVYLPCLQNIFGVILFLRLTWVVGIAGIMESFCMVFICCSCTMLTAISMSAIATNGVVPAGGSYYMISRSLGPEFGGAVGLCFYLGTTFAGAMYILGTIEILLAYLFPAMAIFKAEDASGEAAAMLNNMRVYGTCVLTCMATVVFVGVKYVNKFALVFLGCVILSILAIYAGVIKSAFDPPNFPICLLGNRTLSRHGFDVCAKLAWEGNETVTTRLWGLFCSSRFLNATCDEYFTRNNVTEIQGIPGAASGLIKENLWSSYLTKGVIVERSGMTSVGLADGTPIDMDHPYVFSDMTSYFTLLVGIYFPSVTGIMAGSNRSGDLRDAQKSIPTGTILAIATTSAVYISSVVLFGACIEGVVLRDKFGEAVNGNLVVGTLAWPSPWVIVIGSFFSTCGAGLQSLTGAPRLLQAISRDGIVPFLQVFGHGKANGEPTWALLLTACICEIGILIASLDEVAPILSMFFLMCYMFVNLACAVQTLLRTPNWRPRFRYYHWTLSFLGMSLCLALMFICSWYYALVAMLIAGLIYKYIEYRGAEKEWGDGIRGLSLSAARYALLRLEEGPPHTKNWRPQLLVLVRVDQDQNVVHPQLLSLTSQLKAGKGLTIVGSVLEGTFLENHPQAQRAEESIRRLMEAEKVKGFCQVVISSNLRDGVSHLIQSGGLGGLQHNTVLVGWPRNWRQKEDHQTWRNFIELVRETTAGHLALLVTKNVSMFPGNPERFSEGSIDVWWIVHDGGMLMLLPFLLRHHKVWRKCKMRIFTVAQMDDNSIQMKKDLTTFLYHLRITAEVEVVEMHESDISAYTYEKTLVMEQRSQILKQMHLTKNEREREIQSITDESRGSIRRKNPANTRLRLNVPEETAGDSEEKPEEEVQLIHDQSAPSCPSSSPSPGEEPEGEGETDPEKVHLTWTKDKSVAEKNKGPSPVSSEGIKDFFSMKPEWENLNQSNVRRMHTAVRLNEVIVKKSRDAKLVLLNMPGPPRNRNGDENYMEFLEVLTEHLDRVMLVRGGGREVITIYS
# L major viab: inhibitors of Leishmania major promastigote growth; Leishmania major promastigotes, resazurin fluorescence viability; inhibition, % at 10 µM; actives 9% (n = 200,000); in the data active = inhibition above about 50%;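 also: promastigotes grown with compound for 44 hours at 28 °C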
# WT yeast gro inh: growth inhibition of WT yeast, mitochondrial fusion screen; actives 2.1% (n = 190,000); inhibition, % at 10 µM; mitochondrial fusion phenotypic screen, WT strain; AID 1362; in the data active = inhibition above about 58%; tested in S. cerevisiae
# ROMK mod: modulates human ROMK potassium channel activity; Tet-inducible ROMK, thallium flux fluorescence; actives lie on both sides; B-score at 10 µM; actives 2% (n = 130,000); AID 1918;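 active = signal ratio slope over the read window, or its plate-corrected B-score, at least 3 SD from the plate mean, either direction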;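 also: B-score of the F/F0 ratio slope over 7 to 12 s after thallium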
# * marks the source's active call; other numbers are inactive results; . = no result given.
SMILES,INS promoter inh,Ins promoter up,Cl transport mod,L major viab,WT yeast gro inh,ROMK mod
CC(C)N1CCN(Cc2ccc3c(c2)Cc2ccccc2-3)CC1CCO (stereo not given),13,-0.24,0.64,85*,10,-1.1
O=C1Nc2ccc(F)cc2C12Nc1ccccc1-c1nnc(SCc3ccccc3)nc1O2 (stereo not given),75*,.,.,-2,13,.
O=S(=O)(Nc1ccccc1N1CCCCC1)c1ccc(Cl)s1,-52,.,12*,16,21,.
CN(C)c1ccc(NC(=O)c2sc(SCC(=O)Nc3ccc(Br)cc3)nc2N)cc1,-29,.,.,-2,19,.
CCOc1cc(S(=O)(=O)Nc2ccccc2CC)ccc1Cl,29,-0.69,0.33,1,69*,.
CCCCc1nc(S(=O)(=O)c2ccc(Cl)cc2)c(N2CCOCC2)o1,-105,-0.32,0.38,-3,-4,.
C/C(=N\NC(=O)CN(c1ccccc1)S(=O)(=O)c1ccccc1[N+](=O)[O-])C(C)(C)C,16,-0.19,-0.76,90*,-28,-0.71
COc1ccc(OC(=O)c2cnn(-c3ccccc3)c2C)cc1,-10,0.36,-0.52,-8,67,-0.05
COCCn1nnnc1C(c1cc2cc(OC)ccc2[nH]c1=O)N1CCC(Cc2ccccc2)CC1 (stereo not given),9,-0.08,0.17,50*,10,.
O=C(NCc1ccccn1)NC12CC3CC(CC(C3)C1)C2,35,-0.27,-0.18,1,-5,.
COc1ccccc1/C=C/C(=O)NCC(=O)N/N=C(\CCC(=O)O)c1ccccc1,-9,-0.6,-0.84,99*,-5,-0.2
CCN(CC)CCCNc1nc2cc(OC)c(OC)cc2c2nc(-c3ccccc3)nn12,-38,-3.8,-0.71,101*,26,-1.1
CC(=O)OC1COC(N2CCc3cc([N+](=O)[O-])ccc32)C(OC(C)=O)C1OC(C)=O (stereo not given),18,.,0.29,-3,-10,.
CCC(OC(=O)c1cc2sccc2n1C)C(=O)NCc1ccco1 (stereo not given),.,.,-1.9,-3,75*,.
Cc1ccccc1NC(=O)c1ccc(CN2CCC(Cc3ccccc3)CC2)cc1,6,0.25,.,53*,-5,.
CC1(C)CC(=O)C2=C(C1)N=C1c3ccccc3C(=O)C1C2c1ccc(Cl)cc1 (stereo not given),.,-0.23,.,94*,25,.
N#CC1=C(N)N(c2ccccc2)C2=C(C(=O)CCC2)C1c1cccs1 (stereo not given),-96,0.01,.,73*,-30,0.75
CCOC(=O)c1sc2c(c1C)C(c1cccs1)C1=C(CCCC1=O)N2 (stereo not given),.,-0.37,.,64*,18,.
CCC1CCCN1Cn1cnc2c([nH]c3ccccc32)c1=O (stereo not given),.,-1.1,0.099,13,11,0.19
CCOC(=O)N1CCC(n2c(SCC(=O)NCc3ccccc3)nc3ccccc3c2=O)CC1,.,-1.1,-2,81*,2,0.21
Brc1ccc(Nc2nc(-c3cccnc3)cs2)cc1,.,-0.61,0.88,26,38,0.36
Cc1ccc(C2CC(C(F)F)n3ncc(C(=O)Nc4cnn(Cc5ccccc5C)c4)c3N2)cc1 (stereo not given),.,-0.33,0.4,43,38,0.28
CC(C)=CCC/C(C)=C/Cc1c(O)ccc(C(=O)/C=C/c2ccc(O)cc2)c1O,-5,0.91,-1.4,4,95*,1.3
NC(N)=N/N=C/c1ccc(OCc2ccccc2Cl)cc1,37,0.95,.,101*,62*,.
Cc1ccc(N=Nc2c(N)nn(-c3ccccc3)c2N)cc1,6,.,0.15,15,11,2
SMILES,INS promoter inh,Ins promoter up,Cl transport mod,L major viab,WT yeast gro inh,ROMK mod
COc1ccc(Cl)cc1N1C(=O)CC(Sc2ccccc2N)C1=O (stereo not given),.,0.06,-0.61,.,.,0.64
COc1ccccc1N(C)S(=O)(=O)c1ccc(C(=O)NC(C)(C)C)cc1,19,1.7,1,2,-6,0.3
O=C1OC(c2ccc3c(c2)OCO3)N(C(=O)c2ccc(Cl)c(Cl)c2)c2ccccc21 (stereo not given),-3,-0.41,-0.13,17,25,0.53*
CCCS(=O)(=O)c1c(S(=O)(=O)CCC)c2c(N)cccn2c1C(=O)c1ccccc1,-53,-0.51,-0.86,46,-7,-3
Cc1ccc(Oc2nc(CN3CCOCC3)nc3sc4c(c23)CCC(C)C4)cc1 (stereo not given),.,-0.9,-0.36,76*,63*,.
O=C(c1cccs1)N1CCC(c2ccccc2)C1 (stereo not given),79*,0.68,.,9,-14,.
Cc1ccccc1NC(=S)NCc1ccco1,13,0.32,-0.35,0,-12,0.56
C(=N\Nc1nc2ccccc2[nH]1)/C1CCCCC1,22,1.3,-0.34,68*,-2,-0.58
Cc1nc2ccccn2c1C(=O)/C=C/c1cccc([N+](=O)[O-])c1,.,-0.21,0.035,98*,2,0.94
O=C1OCCC1Sc1nc2ccccc2c(=O)n1-c1ccc(F)cc1 (stereo not given),.,-1.1,2.3,-2,-19,-0.051
CC(C)C(=O)c1cc2c(cc1NC(=O)c1ccccc1)OCCO2,89*,.,.,57*,-4,.
O=C(NCc1cccs1)c1cccnc1Cl,-16,0.87,1.1,-5,-6,.
Cc1cc(C)nc(NC(=O)CSc2nc3ccccc3s2)n1,4,.,.,2,-2,0.59
CCOc1ccc(NC(=O)c2ccc(NC(=O)c3cn4c5c(c(N6CCN(C)CC6)c(F)cc5c3=O)OCC4C)cc2)cc1 (stereo not given),-88,-0.67,0.1,93*,-3,1.5
COc1cccc(CNC(=O)CCC2CCCN(C(=O)c3cc(C4CC4)[nH]n3)C2)c1 (stereo not given),.,.,-1.1,5,-2,-2.1
COC(=O)c1ccc(CSc2nnc(-c3ccncc3)n2Cc2ccccc2)o1,.,-0.82,-0.48,76*,7,.
COc1ccccc1NC(=O)C(=O)N/N=C/c1cccs1,-11,0.5,-0.75,55*,-3,0.57
CCOC(=O)CNC(=O)C(=O)c1c(O)[nH]c2ccccc12,29,-0.55,0.35,-3,0,0.78
O=C(Cc1ccc(Br)cc1)N1CCN(c2ccccc2O)CC1,-39,0.55,0.084,-7,6,-1.4
CN(Cc1ccccc1NCC(=O)Nc1ccccc1C#N)C1CCCCC1,.,0.77,1.1,39,3,-0.5
O=C(Nc1ccc2c(c1)OCCO2)c1cc2sccc2n1Cc1ccc(F)cc1,-23,-0.42,-0.14,97*,38,.
O=C(CC1S/C(=N/N=C/c2cccs2)NC1=O)Nc1ccc(Cl)cc1 (stereo not given),.,-0.24,-2,99*,5,.
COc1ccc(/C=C\C(=O)c2c(O)ccc3c(C)cc(=O)oc23)cc1,27,-0.53,-1,100*,5,.
CC[C@H](C)[C@H](NC(N)=O)C(=O)NCCc1ccc(OC)c(OC)c1,.,0.84,-1.1,-3,-9,0.36
Cc1ccccc1NCC(=O)N/N=C\C=C\c1cccc([N+](=O)[O-])c1,21,0.39,1.1,-5,18,0.27
CCOc1ccc(NC(=S)N(CCOC)C(C)c2cccnc2)cc1 (stereo not given),.,0.05,-0.063,73*,2,1.6
CCOc1ccc(CNC(=O)c2ccc(Sc3ccc(Cl)cc3)c(NC(C)=O)c2)cc1,12,-0.7,-0.49,95*,42,-1
O=C(Cc1ccc(Cl)cc1Cl)Nc1cccc(S(=O)(=O)Nc2ccccc2F)c1,-27,0.59,-0.03,75*,22,.
